This is a sample that favours compounds with a hit; in the whole collection about 4.6% have one here.
TIM10 inh: growth inhibitors of TIM10 yeast strain; S. cerevisiae TIM10 strain growth, BacTiter-Glo luminescence, 24 h; inhibition, % at 10 µM; hit rate 1.4% among 330,000;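 active means inhibition of 40% or more at the single tested concentration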;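 further: wild-type TIM10 isogenic control strain grown at permissive 25 °C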
tim23-1 inh: growth inhibitors of tim23-1 mutant yeast; S. cerevisiae tim23-1 growth, BacTiter-Glo luminescence, 24 h; inhibition, % at 20 µM; hit rate 1.3% among 330,000; AID 463212;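 active means growth inhibition of the mutant yeast at or above 50%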;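 further: temperature-sensitive mutant grown at 25 °C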
tim10-1 inh: tim10-1 yeast growth inhibition. hit rate 2.2% among 330,000. AID 463190. inhibition, % at 20 µM. S. cerevisiae tim10-1 ts strain growth, BacTiter-Glo, 24 h;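 active means inhibition of at least 40%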;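 further: mutant grown at 25 °C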
SKKanGAS inh: SKKanGAS growth inhibition; S. pyogenes SKKanGAS, kanamycin growth, BacTiter-Glo, 6 h; inhibition, % at 7.5 µM; hit rate 1.3% among 300,000;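 active means mean replicate score, as percent of positive control median, at least 50; inconclusive means mean below 50 but one replicate at or above 50; inactive means mean and every replicate below 50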;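 further: strain carries kanamycin resistance gene driven by streptokinase promoter and grows in 40 µg/ml kanamycin; loss of luminescence reflects streptokinase promoter inhibition or plain growth inhibition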
NALP3 yeast inh: inhibitors of NALP3 inflammasome in yeast. Yeast reconstituted NLRP3/ASC/caspase-1, beta-gal luminescence, 24 h. inhibition, % at 10 µM. hit rate 0.39% among 330,000. AID 2825;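 active means inhibition of 50% or more; inactive means inhibition below 50%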
tim10-1 confirm: confirmation of tim10-1 mutant yeast growth inhibitors; shares compounds with tim10-1 inh; inhibition, % at 20 µM; S. cerevisiae tim10-1 ts strain growth, BacTiter-Glo, 24 h; hit rate 56% among 7,400;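 active means inhibition of yeast growth at or above a set limit in either of two repeat tests at 20 µM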;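 further: tim10-1 mutant grown at permissive 25 °C to find synthetic lethal compounds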
tim10 confirm: confirmation of TIM10 yeast growth inhibitors | hit rate 63% among 4,600 | inhibition, % at 10 µM | shares compounds with TIM10 inh | S. cerevisiae tim10 strain growth, BacTiter-Glo luminescence, 24 h | AID 463215;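 active means inhibition of yeast growth at or above a set limit in either of two replicates at 10 µM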; further: this counterscreen used the strain with wild-type TIM10
tim23-1 confirm: tim23-1 yeast growth inhibition, confirmed; inhibition, % at 20 µM; hit rate 83% among 4,400; shares compounds with tim23-1 inh; AID 463218; S. cerevisiae tim23-1 growth, BacTiter-Glo luminescence, 24 h;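 active means inhibition above about 39% in either of two replicate wells at 20 µM, limit read from the data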;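 further: temperature-sensitive tim23-1 mutant grown at 25 °C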
Of the large screens only hits and unclear results are named; the others gave an inactive call (follow-up assays come after a bar, where shown).

NNC(=O)c1cccc(COc2cccc(Br)c2)c1	tim23-1 inh 51, tim10-1 inh 45 | tim10-1 confirm inactive | tim23-1 confirm inactive
CSCC[C@H](NC(=O)c1ccc(OCC2CCCO2)cc1)c1nc2ccccc2[nH]1 (some centres undefined)	none (no result: SKKanGAS inh)
CC(C)Cc1nnc(NC(=O)CSc2nc(-c3ccccc3)cc(=O)[nH]2)s1	none
CC(=O)Cc1nsc(NC(=O)c2ccc(-c3ccccc3Cl)o2)n1	tim23-1 inh 51, tim10-1 inh 48 | tim10-1 confirm 43 | tim23-1 confirm 51
CC1=NN(c2ccc(Cl)cc2)C(=O)C1C(c1cccc(O)c1)c1c(C)[nH]n(-c2ccc(Cl)cc2)c1=O (centres undefined)	tim23-1 inh 57, tim10-1 inh 48 | tim10-1 confirm inactive | tim23-1 confirm 51
CCOC(=O)N1CCN(c2ncnc3scc(-c4ccc(Cl)cc4)c23)CC1	tim23-1 inh 57, tim10-1 inh 46 | tim10-1 confirm 40 | tim23-1 confirm 44
CC(C)N1C(=O)CCC1C(=O)NCc1ccc(F)cc1Cl (centres undefined)	none
CCCCCn1c(N2CCN(c3cccc(Cl)c3)CC2)nc2c1c(=O)[nH]c(=O)n2C	none
CC(=O)c1ccc(OCC(=O)N2CCCC(Nc3ccc(C)c(C)c3)C2)cc1 (centres undefined)	none
Clc1cccc(Cl)c1Cn1cnc2c(N3CCCCCC3)ncnc21	TIM10 inh 41, tim23-1 inh 50, tim10-1 inh 44 | tim10-1 confirm inactive | tim10 confirm 28 | tim23-1 confirm 47
Cc1ccc(NCc2nc3ccccc3n2CCOc2ccccc2)cc1	tim23-1 inh 57, tim10-1 inh 44 | tim10-1 confirm inactive | tim23-1 confirm 74
COc1ccc(NC(=S)N2CCc3ccccc32)cc1OC	none
O=C(Nc1ccc(Oc2ccc(Cl)cc2)c(Cl)c1)c1cc(I)cc(I)c1O	tim23-1 inh 59, tim10-1 inh 54, SKKanGAS inh 103 | tim10-1 confirm 52 | tim23-1 confirm 60
COc1cccc(/C=C2\C(=O)N(c3cccc(C)c3)C(=O)c3ccccc32)c1	TIM10 inh 41, tim23-1 inh 75, tim10-1 inh 43 | tim10-1 confirm 46 | tim10 confirm 46 | tim23-1 confirm 68
O=C(N/C=C/c1ccccc1)c1ccccc1	none
Oc1ccc(N=Nc2ccccc2)o1	tim23-1 inh 68, tim10-1 inh 67 | tim10-1 confirm 67 | tim23-1 confirm 75
NS(=O)(=O)c1ccc(CCNC(=O)c2cc3ccccc3oc2=O)cc1	none
C/C(=N\NC(=S)NC1CCCCC1)c1cccs1	TIM10 inh 58, tim23-1 inh 53, tim10-1 inh 41 | tim10-1 confirm inactive | tim10 confirm 36 | tim23-1 confirm 49
COc1cc(N=Nc2ccc3ccccc3c2)ccc1O	tim23-1 inh 63, tim10-1 inh 41 | tim10-1 confirm inactive | tim23-1 confirm inactive
COc1cnc(-c2ccccn2)nc1Sc1cccc(Cl)c1	tim23-1 inh 63, tim10-1 inh 44, SKKanGAS inh 67 | tim10-1 confirm inactive | tim23-1 confirm 55
Oc1ccc(Nc2nc(-c3ccccc3)nc3ccccc23)cc1	TIM10 inh 42, tim23-1 inh 61, tim10-1 inh 59 | tim10-1 confirm 46 | tim10 confirm 52 | tim23-1 confirm 59
O=C(N/N=C/c1cc(Cl)ccc1O)c1ccccc1Br	TIM10 inh 54, tim23-1 inh 65, tim10-1 inh 42, SKKanGAS inh inconclusive | tim10-1 confirm inactive | tim10 confirm 32 | tim23-1 confirm 59
CC1(C)Cc2c(sc(NC(=O)C(=O)N3CCCC3)c2C(=O)O)CO1	none
O=C1CS(=O)(=O)N(Cc2ccccc2F)c2ccc(Br)cc21	tim23-1 inh 72, tim10-1 inh 41 (no result: SKKanGAS inh, NALP3 yeast inh) | tim10-1 confirm 47 | tim23-1 confirm 61
CCOc1cc2c(cc1OC)C(NC(=O)c1ccco1)CC2=O (centres undefined)	none
CCn1c(Sc2ccc(N)cc2Cl)nc2ccccc21	TIM10 inh 44, tim23-1 inh 66, tim10-1 inh 47 | tim10-1 confirm 50 | tim10 confirm 47 | tim23-1 confirm 47
[O-][n+]1c2c(c3c4non(O)c4ccc31)CCCC2	TIM10 inh 61, tim23-1 inh 63, tim10-1 inh 70 | tim10-1 confirm 70 | tim10 confirm 52 | tim23-1 confirm 64
Cc1ccc(NC(=O)c2cc(C)n(-c3cccc(C)c3)c2C)cc1	none
Cc1cccc(N2C(=O)/C(=C\c3ccc(OC(F)F)cc3)c3ccccc3C2=O)c1	tim23-1 inh 68, tim10-1 inh 51 | tim10-1 confirm inactive | tim23-1 confirm 58
C=CCN1C(=O)/C(=C\c2ccc(OC(=O)c3ccco3)c(OC)c2)SC1=S	none
CCOC(=O)c1cnc(-n2nc(C)cc2C)nc1Nc1ccc(O)cc1	none
C=CC[n+]1c(-c2ccc(Cl)cc2Cl)csc1Nc1c(C)n(C)n(-c2ccccc2)c1=O	tim23-1 inh 52, tim10-1 inh 49 | tim10-1 confirm 38 | tim23-1 confirm 49
Cc1ncc(N=Nc2ccccc2Cl)c(-c2ccccc2)n1	none
Cn1cc([N+](=O)[O-])c(C(=O)Nc2sc3c(c2C#N)CCC3)n1	tim23-1 inh 56, tim10-1 inh 45 | tim10-1 confirm 34 | tim23-1 confirm 48
Cc1cc(N2CCN(c3nc(-c4ccccc4)cs3)CC2)c2ccccc2n1	tim23-1 inh 63, tim10-1 inh 51 | tim10-1 confirm 42 | tim23-1 confirm 52
Cc1ccc(-c2cccc(-c3cc(=O)oc4ccc(C(C)(C)C)cc34)c2)cc1	none (no result: SKKanGAS inh, NALP3 yeast inh)
CCN(CC)S(=O)(=O)c1ccc(Cl)c(NC(=O)COC(=O)c2nc3nc(C)cc(C)n3n2)c1	none (no result: SKKanGAS inh)
C=CC[n+]1c(-c2ccc(Cl)cc2Cl)csc1Nc1ccc(NC(C)=O)cc1	tim23-1 inh 67, tim10-1 inh 60 | tim10-1 confirm 58 | tim23-1 confirm 78
O=C(N/N=C/c1c[nH]c2ccccc12)c1sc2ccccc2c1Cl	none
O=C1CCCCC/C1=N/Nc1ccc(OCc2ccccc2)cc1	none
COc1ccc(-n2nc(C#N)c(Cl)cc2=O)cc1	tim23-1 inh 61, tim10-1 inh 47 (no result: SKKanGAS inh) | tim10-1 confirm inactive | tim23-1 confirm 48
CCOc1ccccc1NC(=O)c1nc(S(=O)(=O)Cc2cccc(C)c2)ncc1Cl	TIM10 inh 41, tim23-1 inh 81, tim10-1 inh 44, SKKanGAS inh 73 | tim10-1 confirm 44 | tim10 confirm 71 | tim23-1 confirm 83
COc1c(Cl)cc(Cl)cc1C(=O)Nc1ccc(NC(C)=O)cc1	none
